Experimental findings from PubChem BioAssay AID504339 (National Center for Advancing Translational Sciences (NCATS), 2011) are described below.

Among all 390,000 compounds or so, about 17,000 (4.4%) were called active. Another 8% or so got no clear call; they are omitted. Calls come from the whole dose curve; as a rule, active = well fitted inhibition curve with a large enough effect; inconclusive = small, poorly fitted or top-dose-only effect; inactive = no such curve, though single readings can be large or run the other way. The entries come from a sample that favours actives as a whole.
% is set by controls: 0 for no effect and ±100 for the full control effect; potency is the fitted concentration of half-maximal effect.

Chain of Lysine-specific demethylase 4A (Homo sapiens) (O75164 whole entry, looked up, the tested form may be a part): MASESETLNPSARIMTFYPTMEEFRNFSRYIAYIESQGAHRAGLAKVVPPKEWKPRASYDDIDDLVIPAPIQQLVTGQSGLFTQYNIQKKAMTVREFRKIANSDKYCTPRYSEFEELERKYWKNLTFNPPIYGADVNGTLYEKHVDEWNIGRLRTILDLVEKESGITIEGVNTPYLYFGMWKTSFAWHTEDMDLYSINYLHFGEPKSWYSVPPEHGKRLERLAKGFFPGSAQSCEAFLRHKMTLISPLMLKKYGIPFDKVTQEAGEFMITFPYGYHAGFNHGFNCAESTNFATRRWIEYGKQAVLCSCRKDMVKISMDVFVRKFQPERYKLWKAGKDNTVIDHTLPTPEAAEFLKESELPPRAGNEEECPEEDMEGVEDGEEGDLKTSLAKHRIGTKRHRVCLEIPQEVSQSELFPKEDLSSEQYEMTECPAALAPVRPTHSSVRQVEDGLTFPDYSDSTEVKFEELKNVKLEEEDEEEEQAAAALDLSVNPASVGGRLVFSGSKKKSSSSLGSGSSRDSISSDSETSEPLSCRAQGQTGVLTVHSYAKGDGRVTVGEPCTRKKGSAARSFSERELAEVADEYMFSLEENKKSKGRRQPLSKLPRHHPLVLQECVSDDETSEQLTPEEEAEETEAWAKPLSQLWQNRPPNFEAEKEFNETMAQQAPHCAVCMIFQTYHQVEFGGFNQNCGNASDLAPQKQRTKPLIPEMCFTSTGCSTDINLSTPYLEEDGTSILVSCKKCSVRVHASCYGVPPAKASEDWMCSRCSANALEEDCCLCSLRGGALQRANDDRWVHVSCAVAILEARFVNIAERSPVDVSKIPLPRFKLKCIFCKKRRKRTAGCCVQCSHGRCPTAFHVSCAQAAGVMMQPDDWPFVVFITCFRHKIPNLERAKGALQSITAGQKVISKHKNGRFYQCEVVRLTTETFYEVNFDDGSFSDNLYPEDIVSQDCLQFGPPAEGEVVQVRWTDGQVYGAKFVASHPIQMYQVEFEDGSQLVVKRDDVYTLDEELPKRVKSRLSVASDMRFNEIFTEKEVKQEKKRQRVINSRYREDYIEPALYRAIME

The assay concerns the target Lysine-specific demethylase 4A (Homo sapiens) (UniProt O75164). The experiment in a line: qHTS Assay for Inhibitors of JMJD2A-Tudor Domain. Note: nearly all actives have a fitted effect of over 50% in size. Conditions: AlphaScreen JMJD2A-Tudor / H3K4me3 peptide binding; series mostly up to 114 µM; activity change, negative = inhibition: at the top concentration.
Take `CCCOc1ccccc1-c1nc(SCCC(=O)O)n[nH]1`: the “activity change, negative = inhibition” value was -21.8% (inactive).
On the same count and under the same terms, then `O=C(NCCCc1ccccc1)C(=O)NCC1OCCN1S(=O)(=O)c1ccccc1` (configuration not stated), with -7.53% (inactive).
On the same count and under the same terms, then `CNc1nc(Nc2ccc(C)c(Cl)c2)nc(N)c1[N+](=O)[O-]`, with -13.8% [at 57.1 µM] (inactive); and `CCN(CC)S(=O)(=O)c1ccc2c(c1)N(CC(=O)NCc1ccccc1)C(=O)CS2`, with 5.09% (inactive).
For `CC1=C(C(N)=O)C(c2ccc3c(c2)OCO3)n2nc(-c3cccc(C)c3)nc2N1` (configuration not stated), the “activity change, negative = inhibition” value was -10.1% (inactive).
For the compound `Cc1cccc(-n2ccnc2SCC(=O)Nc2cc(C(F)(F)F)ccc2Cl)c1`, the “activity change, negative = inhibition” value is -32.9% (inactive).
For the compound `Cc1ccc(C(=O)Nc2ccc(OCc3cc(=O)n4c5c(sc4n3)CCCC5)cc2)cc1`, the “activity change, negative = inhibition” value was 6.29% (inactive).
With `CCOC(=O)c1c(C)[nH]c(C)c1S(=O)(=O)NCC(=O)NCc1cccc(C)c1`, the “activity change, negative = inhibition” value was -9.42% (inactive).
Same read-out and setting: under `CC1CCCN(c2csc3ccc(F)cc3c2=O)C1` (configuration not stated) stands -24% (inactive).
Turning to `N#C/C(=C/c1ccc(N2CCOCC2)o1)C(=O)N1CCOCC1`, the “activity change, negative = inhibition” value was -31.8% (inactive).
On the same count and under the same terms, then `CCCCOc1ccc(NC(=O)c2cc3c(n(-c4ccc(Cl)cc4)c2=O)CCCC3=O)cc1`, with -21.3% (inactive); and `COc1cccc(NC(=O)N(Cc2cn(C)c3ccccc23)C2CCCCCC2)c1`, with -33.3% (inactive); and `Cc1cc2c(cc1C)C(c1cccc(OC(C)C)c1)CC(=O)N2` (configuration not stated), with -5.14% (inactive).
On the same count and under the same terms, under `CCC1CCCCN1S(=O)(=O)c1ccc(NC(=O)c2cc(=O)c3ccccc3o2)cc1` (configuration not stated) stands -13.5% (inactive); under `O=C(Cn1ncc(N2CCCC2)c(Br)c1=O)c1ccc(Cl)cc1`, -11.7% (inactive); under `COc1ccccc1NC1=NC(c2ccc(Cl)cc2)N=C(N)N1` (configuration not stated), -20.7% (inactive).
Still for that read-out and setting: under `OC(c1ccccc1)C(CN1CCOCC1)c1ccccc1` (configuration not stated) stands 15.2% (inactive); under `CCN(CCCNC(=O)Cn1ncc2c([nH]c3ccccc32)c1=O)c1cccc(C)c1`, -24.8% (inactive).
As for `CCc1ccccc1N(CC(=O)NCC1CCCO1)C(=O)CCC(=O)Nc1nccs1` (configuration not stated), the Potency is 25.1 µM (active).
`CN(C)CCCn1c(-c2ccc(Cl)cc2)csc1=Nc1ccccc1`: the Potency was 39.8 µM (active).
Same read-out and setting: under `O=C(Nc1nnc(C2=COCCO2)o1)c1ccc([N+](=O)[O-])s1` stands 56.2 µM (active).
Take `CCOC(=O)C1CCN(c2c(Nc3cc(C)cc(C)c3)c(=O)c2=O)CC1`: the “activity change, negative = inhibition” value was 1.41% (inactive).
Still for that read-out and setting: then `O=C(CCS(=O)(=O)c1cc(Br)cc2c1N(C(=O)C1CC1)CC2)Nc1ccc(Br)cc1F`, with -8.22% (inactive).
As to `CCOc1ccccc1/C=c1\sc2nc(-c3ccco3)nn2c1=O`, the Potency is 56.2 µM (active).
On to `N#Cc1c(-c2ccccc2)c(-c2ccccc2)n[nH]c1=O`, for which the “activity change, negative = inhibition” value is -7.47% (inactive).
`COc1cc(O)c2c(=O)c3c(O)c(O)ccc3oc2c1OC`: the Potency was 89.1 µM (active).
Consider `COc1cc2[nH]c(=O)n(Cc3ccc(C(=O)NCc4ccc(C)cc4)cc3)c(=O)c2cc1OC`, for which the “activity change, negative = inhibition” value was -8.53% (inactive).
The same measure, in the same setting: under `COc1ccc(Cn2c(C(=O)O)c(CNCc3cccc(OC)c3)c3ccc(C)cc32)cc1` stands -27.9% (inactive); under `CCOC(=O)c1ccccc1CN1C(=O)c2ccccc2S1(=O)=O`, 7.12% (inactive).
On the same count and under the same terms, under `Cc1csc2nc(COc3ccc(NC(=O)COc4ccccc4)cc3)cc(=O)n12` stands -17.5% (inactive).
On the same count and under the same terms, under `COc1ccc(CC(=O)Nc2ccc(-c3nc4ccccc4s3)c(C)c2)cc1` stands -18.3% (inactive).
As to `CO/N=C(\N)c1ccc([N+](=O)[O-])cc1`, the “activity change, negative = inhibition” value was -12.4% (inactive).
On the same count and under the same terms, under `Cc1ccc(S(=O)(=O)N2CCN(c3ccccc3)CC2)cc1C` stands -21.2% (inactive); under `CCOc1cccc2sc(N3CCN(C(=O)C4CC4)CC3)nc12`, -8.44% (inactive).
`CC(C)OC(=O)c1ccc(NCc2cc(O)ccc2O)cc1Cl`: the Potency was 10 µM (active).
For `CS(=O)(=O)C1=NN2C(=N)/C(=C\c3ccc(OCCOc4ccccc4)cc3)C(=O)N=C2S1`, the Potency was 56.2 µM (active).
Regarding `Cc1ccc(CN2CCCn3nc(C(=O)NCc4ccccc4Cl)cc3C2=O)cc1`, the “activity change, negative = inhibition” value is -22.8% (inactive).
For `COc1ccc(N2C(=O)CC(Sc3n[nH]c(-c4ccc(C)cc4)n3)C2=O)cc1` (configuration not stated), the Potency was 2 µM (active).
For the compound `CCOC(=O)C1=C(c2ccc(OC)cc2)C(=O)c2ccccc2C1=O`, the Potency was 39.8 µM (active).
With `CCc1n[nH]c(=S)n1/N=C/c1c[nH]c2ccc(Br)cc12`, the “activity change, negative = inhibition” value is -20% (inactive).
On to `CN(C)CCOc1cccc(Br)c1`, for which the Potency was 3.55 µM (active).
Turning to `Oc1cc2c(cc1O)CN(C(=S)NCCc1ccc(Cl)cc1)CCC2`, the Potency was 44.7 µM (active).
Turning to `C/C(=N/NC(=O)C1COc2ccccc2O1)c1ccco1` (configuration not stated), the “activity change, negative = inhibition” value was -5.63% (inactive).
Still for that read-out and setting: under `COc1ccccc1-n1c(SCC(=O)Nc2cccc(C(=O)O)c2)nnc1-c1ccccc1O` stands 7.56% (inactive); under `Cn1c(=O)c2c(n3c4ccccc4nc13)NC(=O)CC2c1cccc(Cl)c1` (configuration not stated), -14.3% (inactive).
As to `Cc1ccc2oc(C(=O)Nc3ccc(S(=O)(=O)N4CCCCCC4)cc3)cc(=O)c2c1`, the “activity change, negative = inhibition” value is -14.2% (inactive).
As to `COc1ccc(CCNc2ncnc3onc(-c4ccc(Cl)cc4)c23)c(OC)c1`, the “activity change, negative = inhibition” value was 3.24% (inactive).
